Assays:
Assay in all cases: log2 ratio of Biotin-Ahx-Ub-VS probe labelling (fragment/DMSO); higher = less target engagement (more negative = stronger competition), active = hit call of the paper (q ≤ 0.05, log2 ratio ≤ -1)
Conditions in all cases: compound concentration: 200 uM; treatment time: 3 h
[1] = biological target: T1, USP42 (UniProt Q9H9J4)
T1 sequence (whole entry): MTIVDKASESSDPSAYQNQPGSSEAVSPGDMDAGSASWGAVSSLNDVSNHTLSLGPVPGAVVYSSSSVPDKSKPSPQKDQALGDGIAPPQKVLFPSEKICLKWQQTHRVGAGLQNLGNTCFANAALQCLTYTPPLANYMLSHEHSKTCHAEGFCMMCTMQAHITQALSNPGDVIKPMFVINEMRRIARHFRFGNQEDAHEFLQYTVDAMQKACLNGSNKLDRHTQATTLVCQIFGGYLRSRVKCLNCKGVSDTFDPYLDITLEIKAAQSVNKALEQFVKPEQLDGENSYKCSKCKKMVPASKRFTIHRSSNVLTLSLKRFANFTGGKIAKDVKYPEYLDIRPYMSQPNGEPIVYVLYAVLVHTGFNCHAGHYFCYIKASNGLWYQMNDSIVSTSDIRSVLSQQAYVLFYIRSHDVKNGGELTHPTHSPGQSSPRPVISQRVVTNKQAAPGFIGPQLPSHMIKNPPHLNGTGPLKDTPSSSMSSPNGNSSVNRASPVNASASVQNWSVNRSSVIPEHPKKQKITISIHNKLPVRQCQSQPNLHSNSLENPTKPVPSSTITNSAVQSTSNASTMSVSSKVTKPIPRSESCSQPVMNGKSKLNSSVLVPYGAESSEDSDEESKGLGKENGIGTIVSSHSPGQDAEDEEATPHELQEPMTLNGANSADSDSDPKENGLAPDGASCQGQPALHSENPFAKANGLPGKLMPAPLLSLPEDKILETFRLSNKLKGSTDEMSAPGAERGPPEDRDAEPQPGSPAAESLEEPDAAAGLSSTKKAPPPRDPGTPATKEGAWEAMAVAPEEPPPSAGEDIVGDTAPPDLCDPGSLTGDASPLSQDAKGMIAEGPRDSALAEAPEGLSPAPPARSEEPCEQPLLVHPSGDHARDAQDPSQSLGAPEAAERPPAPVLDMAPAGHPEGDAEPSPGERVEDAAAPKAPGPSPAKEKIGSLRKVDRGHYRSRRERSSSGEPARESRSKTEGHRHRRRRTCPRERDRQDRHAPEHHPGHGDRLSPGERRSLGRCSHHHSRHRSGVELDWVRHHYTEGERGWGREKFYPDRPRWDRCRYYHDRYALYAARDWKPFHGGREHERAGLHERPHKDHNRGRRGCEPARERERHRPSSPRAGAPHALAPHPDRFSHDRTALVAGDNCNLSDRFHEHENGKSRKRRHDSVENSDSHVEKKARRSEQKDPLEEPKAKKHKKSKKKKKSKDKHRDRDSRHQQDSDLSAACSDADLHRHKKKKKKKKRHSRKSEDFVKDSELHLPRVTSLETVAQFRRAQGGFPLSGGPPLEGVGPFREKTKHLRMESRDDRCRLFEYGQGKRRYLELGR
How it was run: (§1)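 Each value is an average log2 ratio of fragment to vehicle, tested by unpaired t-test. The underlying Spectronaut label-free quantities were global-median-normalised, and only proteins with ≥2 unique peptides were included. Triplicate HEK293T lysate samples (495 µg) were exposed to fragment at 200 µM or vehicle for 3 h, then to Biotin-Ahx-Ub-VS at 0.5 µM final for 1 h, before NeutrAvidin enrichment of labelled DUBs, LysC and trypsin digestion, and diaPASEF LC-MS/MS.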

[2] = biological target: USP46 (UniProt P62068)
USP46, sequence (P62068 whole entry): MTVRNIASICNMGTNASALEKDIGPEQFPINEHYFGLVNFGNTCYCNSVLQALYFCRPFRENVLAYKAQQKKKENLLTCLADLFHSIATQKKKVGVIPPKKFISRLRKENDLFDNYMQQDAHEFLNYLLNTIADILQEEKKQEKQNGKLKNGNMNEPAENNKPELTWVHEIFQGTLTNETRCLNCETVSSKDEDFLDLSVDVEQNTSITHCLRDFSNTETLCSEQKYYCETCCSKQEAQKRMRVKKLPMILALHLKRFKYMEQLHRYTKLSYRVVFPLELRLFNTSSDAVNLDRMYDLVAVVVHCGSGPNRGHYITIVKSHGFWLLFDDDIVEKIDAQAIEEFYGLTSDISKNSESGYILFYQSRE
How it was run: as §1

[3] = biological target: T2, USP47 (UniProt Q96K76)
T2 sequence (whole entry): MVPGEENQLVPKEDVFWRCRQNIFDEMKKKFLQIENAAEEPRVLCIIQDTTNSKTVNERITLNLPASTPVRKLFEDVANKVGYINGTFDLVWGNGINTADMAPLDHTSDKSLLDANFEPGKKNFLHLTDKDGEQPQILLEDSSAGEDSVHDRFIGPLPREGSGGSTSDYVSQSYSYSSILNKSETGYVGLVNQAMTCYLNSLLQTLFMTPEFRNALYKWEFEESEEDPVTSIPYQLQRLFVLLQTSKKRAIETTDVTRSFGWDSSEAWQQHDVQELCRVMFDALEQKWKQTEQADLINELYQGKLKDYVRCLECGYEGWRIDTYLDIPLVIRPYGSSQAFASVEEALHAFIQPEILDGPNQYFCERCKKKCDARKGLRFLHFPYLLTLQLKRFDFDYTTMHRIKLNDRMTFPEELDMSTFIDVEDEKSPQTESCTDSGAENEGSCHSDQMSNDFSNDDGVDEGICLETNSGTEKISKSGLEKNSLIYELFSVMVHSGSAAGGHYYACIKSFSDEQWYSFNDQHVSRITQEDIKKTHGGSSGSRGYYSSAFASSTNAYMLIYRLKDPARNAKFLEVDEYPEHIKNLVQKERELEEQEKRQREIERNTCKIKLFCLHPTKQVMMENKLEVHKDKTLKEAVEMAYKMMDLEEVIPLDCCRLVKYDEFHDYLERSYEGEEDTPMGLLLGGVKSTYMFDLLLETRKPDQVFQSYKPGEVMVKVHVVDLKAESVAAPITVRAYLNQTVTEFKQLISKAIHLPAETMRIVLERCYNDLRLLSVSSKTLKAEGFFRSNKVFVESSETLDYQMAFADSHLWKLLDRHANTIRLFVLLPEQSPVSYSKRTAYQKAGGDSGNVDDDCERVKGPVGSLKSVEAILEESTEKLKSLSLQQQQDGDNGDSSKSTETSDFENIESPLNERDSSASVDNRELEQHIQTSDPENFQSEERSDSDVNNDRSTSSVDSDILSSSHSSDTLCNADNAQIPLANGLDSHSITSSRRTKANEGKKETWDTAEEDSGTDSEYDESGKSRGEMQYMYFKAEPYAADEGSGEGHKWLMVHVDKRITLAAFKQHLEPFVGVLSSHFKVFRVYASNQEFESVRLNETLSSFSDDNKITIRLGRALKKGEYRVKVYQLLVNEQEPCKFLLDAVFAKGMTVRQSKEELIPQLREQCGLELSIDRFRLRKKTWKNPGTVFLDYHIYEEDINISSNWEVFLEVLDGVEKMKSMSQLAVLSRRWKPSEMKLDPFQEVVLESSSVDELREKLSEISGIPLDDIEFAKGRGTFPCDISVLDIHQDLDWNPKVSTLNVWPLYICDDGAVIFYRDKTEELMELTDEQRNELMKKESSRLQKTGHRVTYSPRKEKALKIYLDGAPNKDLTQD
How it was run: as §1

[4] = biological target: T3, USP48 (UniProt Q86UV5)
T3 sequence (whole entry): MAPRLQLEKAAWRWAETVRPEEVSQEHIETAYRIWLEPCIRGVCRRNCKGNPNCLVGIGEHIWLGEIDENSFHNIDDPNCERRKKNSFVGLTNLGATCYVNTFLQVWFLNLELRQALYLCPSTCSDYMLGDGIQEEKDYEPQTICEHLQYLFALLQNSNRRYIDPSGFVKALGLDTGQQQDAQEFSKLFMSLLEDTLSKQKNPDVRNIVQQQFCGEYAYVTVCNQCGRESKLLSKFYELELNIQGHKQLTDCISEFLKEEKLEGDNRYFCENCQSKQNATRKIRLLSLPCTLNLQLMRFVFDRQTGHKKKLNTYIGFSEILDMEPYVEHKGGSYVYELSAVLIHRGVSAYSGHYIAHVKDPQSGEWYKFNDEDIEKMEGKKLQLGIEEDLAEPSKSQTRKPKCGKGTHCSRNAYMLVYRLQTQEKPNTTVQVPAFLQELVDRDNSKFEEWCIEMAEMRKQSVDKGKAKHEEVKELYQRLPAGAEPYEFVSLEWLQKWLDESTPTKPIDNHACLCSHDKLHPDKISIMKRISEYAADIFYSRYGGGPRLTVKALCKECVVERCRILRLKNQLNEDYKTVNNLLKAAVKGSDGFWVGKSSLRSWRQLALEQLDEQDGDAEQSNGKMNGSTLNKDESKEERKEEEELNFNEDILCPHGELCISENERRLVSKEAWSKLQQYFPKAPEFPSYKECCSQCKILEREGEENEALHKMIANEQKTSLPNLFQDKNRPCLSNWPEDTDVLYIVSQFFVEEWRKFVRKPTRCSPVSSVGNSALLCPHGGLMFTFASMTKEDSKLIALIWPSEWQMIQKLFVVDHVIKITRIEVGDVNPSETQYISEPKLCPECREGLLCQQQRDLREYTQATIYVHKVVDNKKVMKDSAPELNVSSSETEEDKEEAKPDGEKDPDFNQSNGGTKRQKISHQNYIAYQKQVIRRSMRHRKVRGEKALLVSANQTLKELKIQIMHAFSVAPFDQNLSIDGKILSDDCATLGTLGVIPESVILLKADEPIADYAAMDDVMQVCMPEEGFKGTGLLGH
How it was run: as §1

[5] = biological target: T4, USP5 (UniProt P45974)
T4 sequence (whole entry): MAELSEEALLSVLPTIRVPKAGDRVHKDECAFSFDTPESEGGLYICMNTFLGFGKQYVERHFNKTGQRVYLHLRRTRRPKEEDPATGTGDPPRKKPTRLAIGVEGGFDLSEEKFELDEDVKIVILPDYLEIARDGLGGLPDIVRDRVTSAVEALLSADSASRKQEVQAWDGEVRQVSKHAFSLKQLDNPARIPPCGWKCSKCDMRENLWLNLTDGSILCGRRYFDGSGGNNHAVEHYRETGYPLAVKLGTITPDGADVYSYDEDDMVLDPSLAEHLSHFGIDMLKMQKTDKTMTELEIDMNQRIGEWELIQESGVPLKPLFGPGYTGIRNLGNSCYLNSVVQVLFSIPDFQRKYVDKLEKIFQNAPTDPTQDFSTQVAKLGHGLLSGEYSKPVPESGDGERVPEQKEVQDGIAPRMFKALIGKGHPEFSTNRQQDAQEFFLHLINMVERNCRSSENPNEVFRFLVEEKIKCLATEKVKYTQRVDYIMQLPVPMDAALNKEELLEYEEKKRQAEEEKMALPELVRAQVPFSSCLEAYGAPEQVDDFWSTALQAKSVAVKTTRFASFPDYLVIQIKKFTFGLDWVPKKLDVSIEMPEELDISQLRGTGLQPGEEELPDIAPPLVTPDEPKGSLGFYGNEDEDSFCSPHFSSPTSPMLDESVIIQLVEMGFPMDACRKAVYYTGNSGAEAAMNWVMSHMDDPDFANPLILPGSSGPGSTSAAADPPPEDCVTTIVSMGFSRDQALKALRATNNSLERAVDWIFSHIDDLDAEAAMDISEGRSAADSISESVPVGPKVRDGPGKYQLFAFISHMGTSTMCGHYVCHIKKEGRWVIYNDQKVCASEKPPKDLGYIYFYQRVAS
How it was run: as §1

[6] = biological target: USP54 (UniProt Q70EL1)
How it was run: as §1

[7] = biological target: USP7 (UniProt Q93009)
USP7, sequence (Q93009 whole entry, looked up): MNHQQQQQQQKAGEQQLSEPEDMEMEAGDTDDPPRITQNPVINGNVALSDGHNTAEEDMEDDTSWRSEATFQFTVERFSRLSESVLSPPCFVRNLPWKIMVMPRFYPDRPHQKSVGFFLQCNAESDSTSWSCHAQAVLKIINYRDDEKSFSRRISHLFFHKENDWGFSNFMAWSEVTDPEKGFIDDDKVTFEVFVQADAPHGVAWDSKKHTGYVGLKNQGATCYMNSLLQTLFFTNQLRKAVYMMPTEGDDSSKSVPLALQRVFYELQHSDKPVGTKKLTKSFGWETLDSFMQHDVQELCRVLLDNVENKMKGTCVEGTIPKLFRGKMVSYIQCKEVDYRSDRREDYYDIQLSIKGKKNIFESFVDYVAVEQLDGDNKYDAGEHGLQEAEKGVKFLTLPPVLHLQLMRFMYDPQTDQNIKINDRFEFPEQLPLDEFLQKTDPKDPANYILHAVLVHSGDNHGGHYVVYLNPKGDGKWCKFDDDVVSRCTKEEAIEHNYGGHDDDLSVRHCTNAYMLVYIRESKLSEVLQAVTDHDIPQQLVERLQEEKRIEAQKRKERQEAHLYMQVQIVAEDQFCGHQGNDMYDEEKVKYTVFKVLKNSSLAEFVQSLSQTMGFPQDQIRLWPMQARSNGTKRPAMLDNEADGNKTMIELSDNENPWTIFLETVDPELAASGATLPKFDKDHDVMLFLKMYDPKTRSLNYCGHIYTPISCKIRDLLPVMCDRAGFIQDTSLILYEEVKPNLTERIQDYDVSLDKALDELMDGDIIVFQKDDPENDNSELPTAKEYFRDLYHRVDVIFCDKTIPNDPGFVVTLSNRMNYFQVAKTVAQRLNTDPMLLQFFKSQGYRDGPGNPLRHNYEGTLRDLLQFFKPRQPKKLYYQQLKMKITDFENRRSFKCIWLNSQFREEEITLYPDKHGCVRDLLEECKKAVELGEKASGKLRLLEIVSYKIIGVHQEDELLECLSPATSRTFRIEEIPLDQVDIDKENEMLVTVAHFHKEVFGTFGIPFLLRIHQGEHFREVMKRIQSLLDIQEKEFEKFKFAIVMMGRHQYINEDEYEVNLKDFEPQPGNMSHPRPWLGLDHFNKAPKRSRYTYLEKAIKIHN
How it was run: as §1

[8] = biological target: T5, USP8 (UniProt P40818)
T5 sequence (whole entry): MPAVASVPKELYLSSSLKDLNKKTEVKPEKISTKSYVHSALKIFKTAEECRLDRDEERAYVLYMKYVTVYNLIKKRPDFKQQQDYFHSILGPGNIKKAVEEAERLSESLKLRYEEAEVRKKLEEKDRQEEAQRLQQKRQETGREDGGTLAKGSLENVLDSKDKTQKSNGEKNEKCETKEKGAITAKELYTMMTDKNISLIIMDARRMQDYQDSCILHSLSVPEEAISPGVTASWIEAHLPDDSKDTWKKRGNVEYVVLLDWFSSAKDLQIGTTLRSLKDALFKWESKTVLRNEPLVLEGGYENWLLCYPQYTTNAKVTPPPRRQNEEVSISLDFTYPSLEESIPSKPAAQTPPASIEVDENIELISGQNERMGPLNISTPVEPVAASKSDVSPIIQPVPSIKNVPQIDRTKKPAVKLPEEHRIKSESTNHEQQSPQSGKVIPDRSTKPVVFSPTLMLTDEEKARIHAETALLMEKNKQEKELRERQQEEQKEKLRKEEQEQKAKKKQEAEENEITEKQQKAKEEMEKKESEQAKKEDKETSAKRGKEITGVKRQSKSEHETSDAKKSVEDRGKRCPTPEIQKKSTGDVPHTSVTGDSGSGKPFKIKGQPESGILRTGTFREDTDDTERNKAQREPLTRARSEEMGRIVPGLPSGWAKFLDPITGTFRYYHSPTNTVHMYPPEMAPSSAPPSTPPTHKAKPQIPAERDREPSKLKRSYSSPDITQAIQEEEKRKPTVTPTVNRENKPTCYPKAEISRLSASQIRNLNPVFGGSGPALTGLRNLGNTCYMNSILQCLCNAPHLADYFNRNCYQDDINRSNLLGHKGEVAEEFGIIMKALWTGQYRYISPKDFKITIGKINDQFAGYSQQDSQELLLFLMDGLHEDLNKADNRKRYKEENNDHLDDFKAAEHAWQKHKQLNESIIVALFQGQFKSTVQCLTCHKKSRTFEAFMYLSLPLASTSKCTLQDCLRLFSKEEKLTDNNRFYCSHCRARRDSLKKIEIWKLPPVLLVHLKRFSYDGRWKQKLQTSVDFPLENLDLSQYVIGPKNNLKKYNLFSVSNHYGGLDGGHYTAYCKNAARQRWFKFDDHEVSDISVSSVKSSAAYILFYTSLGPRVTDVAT
How it was run: as §1

[9] = biological target: USP9X (UniProt Q93008)
USP9X, sequence (Q93008 whole entry): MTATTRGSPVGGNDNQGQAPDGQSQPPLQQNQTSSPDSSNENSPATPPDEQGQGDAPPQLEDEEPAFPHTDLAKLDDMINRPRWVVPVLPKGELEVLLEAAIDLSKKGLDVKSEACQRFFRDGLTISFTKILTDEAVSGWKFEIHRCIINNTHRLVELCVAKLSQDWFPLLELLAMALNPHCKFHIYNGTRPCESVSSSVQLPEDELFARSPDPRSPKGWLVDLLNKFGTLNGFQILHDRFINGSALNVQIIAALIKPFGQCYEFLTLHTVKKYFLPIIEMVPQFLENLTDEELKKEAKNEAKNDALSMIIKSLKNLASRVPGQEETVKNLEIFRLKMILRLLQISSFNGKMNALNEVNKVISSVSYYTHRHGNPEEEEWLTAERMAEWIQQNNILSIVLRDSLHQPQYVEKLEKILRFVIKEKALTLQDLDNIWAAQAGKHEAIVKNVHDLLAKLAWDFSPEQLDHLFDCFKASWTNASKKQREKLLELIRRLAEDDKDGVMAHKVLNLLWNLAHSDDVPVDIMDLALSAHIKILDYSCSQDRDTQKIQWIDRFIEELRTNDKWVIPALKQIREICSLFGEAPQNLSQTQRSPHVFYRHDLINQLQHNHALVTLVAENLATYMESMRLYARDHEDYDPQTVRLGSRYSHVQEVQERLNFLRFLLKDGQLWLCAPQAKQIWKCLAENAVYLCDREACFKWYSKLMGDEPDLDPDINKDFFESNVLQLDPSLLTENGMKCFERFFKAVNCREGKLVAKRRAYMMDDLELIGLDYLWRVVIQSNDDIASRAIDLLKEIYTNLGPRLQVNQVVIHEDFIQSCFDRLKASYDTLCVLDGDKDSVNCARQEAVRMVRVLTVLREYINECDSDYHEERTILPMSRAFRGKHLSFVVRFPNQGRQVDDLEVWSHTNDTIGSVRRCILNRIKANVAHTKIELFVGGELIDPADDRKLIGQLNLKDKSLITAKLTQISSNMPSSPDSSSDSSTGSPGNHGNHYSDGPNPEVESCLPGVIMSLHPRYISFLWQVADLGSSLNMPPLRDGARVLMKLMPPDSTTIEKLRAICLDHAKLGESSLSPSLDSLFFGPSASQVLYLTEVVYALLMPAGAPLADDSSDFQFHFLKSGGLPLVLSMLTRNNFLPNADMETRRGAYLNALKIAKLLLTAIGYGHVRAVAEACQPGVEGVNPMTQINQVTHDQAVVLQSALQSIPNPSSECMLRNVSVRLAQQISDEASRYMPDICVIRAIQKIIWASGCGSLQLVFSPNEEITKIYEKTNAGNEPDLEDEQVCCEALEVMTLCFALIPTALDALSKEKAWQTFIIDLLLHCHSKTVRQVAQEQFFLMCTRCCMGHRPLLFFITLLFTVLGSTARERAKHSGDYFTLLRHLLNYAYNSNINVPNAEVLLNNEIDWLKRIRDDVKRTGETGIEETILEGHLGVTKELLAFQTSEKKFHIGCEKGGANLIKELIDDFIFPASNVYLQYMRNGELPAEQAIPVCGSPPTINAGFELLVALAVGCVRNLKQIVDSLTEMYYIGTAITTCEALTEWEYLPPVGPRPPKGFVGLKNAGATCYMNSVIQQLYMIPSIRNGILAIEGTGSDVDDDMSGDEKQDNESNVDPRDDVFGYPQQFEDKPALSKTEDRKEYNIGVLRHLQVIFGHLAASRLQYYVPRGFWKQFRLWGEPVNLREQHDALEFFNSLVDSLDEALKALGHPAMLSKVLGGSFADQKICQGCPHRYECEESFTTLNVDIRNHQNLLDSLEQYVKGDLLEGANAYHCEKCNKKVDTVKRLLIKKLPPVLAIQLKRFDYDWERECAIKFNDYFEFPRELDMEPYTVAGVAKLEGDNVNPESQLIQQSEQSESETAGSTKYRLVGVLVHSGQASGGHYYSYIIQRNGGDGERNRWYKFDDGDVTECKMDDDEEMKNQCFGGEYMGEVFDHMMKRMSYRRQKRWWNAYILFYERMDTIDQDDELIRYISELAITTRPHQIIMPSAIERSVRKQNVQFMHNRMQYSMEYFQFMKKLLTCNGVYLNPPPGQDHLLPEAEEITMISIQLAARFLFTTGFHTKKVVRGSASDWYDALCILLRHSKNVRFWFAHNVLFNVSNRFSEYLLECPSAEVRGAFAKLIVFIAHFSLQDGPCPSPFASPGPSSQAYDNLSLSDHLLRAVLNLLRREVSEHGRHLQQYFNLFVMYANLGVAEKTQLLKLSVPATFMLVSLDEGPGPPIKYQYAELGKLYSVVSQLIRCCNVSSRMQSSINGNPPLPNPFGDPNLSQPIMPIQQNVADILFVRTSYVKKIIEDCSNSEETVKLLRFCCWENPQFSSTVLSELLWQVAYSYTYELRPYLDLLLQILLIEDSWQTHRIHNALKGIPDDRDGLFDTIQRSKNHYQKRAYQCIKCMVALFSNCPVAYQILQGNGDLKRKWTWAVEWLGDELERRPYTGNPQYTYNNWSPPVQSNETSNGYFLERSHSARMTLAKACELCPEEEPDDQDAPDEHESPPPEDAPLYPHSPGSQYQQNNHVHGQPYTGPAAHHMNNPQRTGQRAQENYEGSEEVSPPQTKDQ
How it was run: as §1

[10] = biological target: UniProt O00487
UniProt O00487, sequence (O00487 whole entry): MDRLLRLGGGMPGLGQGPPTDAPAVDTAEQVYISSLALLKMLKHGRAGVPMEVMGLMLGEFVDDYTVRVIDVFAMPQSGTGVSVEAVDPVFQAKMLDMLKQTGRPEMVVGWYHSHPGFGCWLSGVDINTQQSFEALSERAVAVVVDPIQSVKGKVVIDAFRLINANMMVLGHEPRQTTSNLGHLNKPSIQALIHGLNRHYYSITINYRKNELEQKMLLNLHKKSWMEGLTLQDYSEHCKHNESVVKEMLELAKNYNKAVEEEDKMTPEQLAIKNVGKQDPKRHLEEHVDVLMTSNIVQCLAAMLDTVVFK
How it was run: as §1

Measured: log2 ratio of Biotin-Ahx-Ub-VS probe labelling

Cc1cccc(N2CCC(NC(=O)CCl)C2=O)c1 (stereo not given)
inactive: [1] -0.395 | [2] 0.013 | [3] -0.0227 | [4] -0.138 | [5] -0.179 | [6] 0.699 | [7] -0.204 | [8] -0.325 | [9] -0.421 | [10] 0.133

Reference: the supplement of paper PMC11732987, “Enantioselective OTUD7B fragment discovery through chemoproteomics screening and high-throughput optimisation” (Communications Chemistry, 2025)
